According to PubChem BioAssay (NCATS):
Values joined by “and” are separate entries in the source; they are usually repeats but may differ in a detail not shown here. Equal values may be shown once. Inconclusive results are not listed. Entries that show only a call come without a potency. A number with no mark means an inactive call. Active and inactive are the calls of the source. Unless noted, calls follow the shape of the dose curve; as a rule, active = well fitted curve in the direction sought with a large enough effect; inconclusive = small, poorly fitted or top-dose-only effect, or another doubt; inactive = no such curve, though single readings can be large; an effect the other way counts as inactive or inconclusive.

Target: Cellular tumor antigen p53 (Homo sapiens) (UniProt P04637)
Sequence (P04637 whole entry, looked up): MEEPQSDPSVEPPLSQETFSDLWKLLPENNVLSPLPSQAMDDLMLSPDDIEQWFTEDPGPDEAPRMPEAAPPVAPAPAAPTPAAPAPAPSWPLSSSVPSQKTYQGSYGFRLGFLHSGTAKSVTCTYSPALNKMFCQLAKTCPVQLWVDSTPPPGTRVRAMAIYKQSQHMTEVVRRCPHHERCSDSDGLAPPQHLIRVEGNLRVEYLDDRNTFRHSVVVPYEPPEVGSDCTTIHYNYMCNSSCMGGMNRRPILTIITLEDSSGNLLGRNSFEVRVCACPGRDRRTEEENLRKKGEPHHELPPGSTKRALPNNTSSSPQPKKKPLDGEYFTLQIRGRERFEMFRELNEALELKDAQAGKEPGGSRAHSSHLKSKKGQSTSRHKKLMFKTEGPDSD
Assay: Primary qHTS for small molecule compounds that upregulate eGFP-tagged delta133p53alpha (in N-terminal) cells. (AID 2060322); also: nearly all actives have a fitted effect of over 75% in size; also: potency is read from the fitted curve at half-maximal effect;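 as to activation: cells pre-induced with doxycycline then dosed without doxycycline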
Conditions: NCI-H358 eGFP-delta133p53alpha fluorescence, 24 h; activation: active compounds read high
How it was run: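 NCI-H358 cells pre-induced 24 h with 10 ng/ml doxycycline for eGFP-delta133p53alpha, plated dox-free and exposed 24 h at 37C to titrated compounds. Fixed, Hoechst-stained; gated GFP peak intensity by laser scanning cytometry, normalized to DMSO (0%) and 57.5 uM 5-azacytidine (100%).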

| Structure (SMILES) | activation | Potency |
| --- | --- | --- |
| COC1(CS(=O)c2ccccc2)CCN(CCc2c[nH]c3ccc(F)cc23)CC1 (centres undefined) | -25% |  |
| C=C1C[C@@H]2[C@H](CC[C@]3(C)C(=O)CC[C@@H]23)[C@@]2(C)C=CC(=O)C=C12 | -17.6% |  |
| O=C1CC[C@@]2(O)[C@H]3Cc4ccc(O)c5c4[C@@]2(CCN3CC2CC2)[C@H]1O5 | -5.99% and 2.51% |  |
| Cc1sc2c(c1C)C(c1ccc(Cl)cc1)=NC(CC(N)=O)c1nnc(C)n1-2 (centres undefined) | -1.12% |  |
| O=S(=O)(CC1CS1)c1ccc(Oc2ccccc2)cc1 (centres undefined) | -10.4% |  |
| CC(C)(O)C(=O)Nc1ccc([N+](=O)[O-])c(C(F)(F)F)c1 | -14.4% |  |
| N=c1c2c(-c3ccccc3)c(-c3ccccc3)n(Cc3ccccc3)c2ncn1C1CCC(O)CC1 (centres undefined) | 11.7% |  |
| N[C@@H](Cc1ccc(N(CCCl)CCCl)cc1)C(=O)O | 29.4% |  |
| COc1cccc2c1C(=O)c1c(O)c3c(c(O)c1C2=O)C[C@@](O)(C(=O)CO)CC3OC1CC(N2CCOC(OC)C2)C(O)C(C)O1 (some centres undefined) |  | 0.0276 µM (active) |
| CC1=C(O)C(=O)C=C2C1=CC=C1[C@@]2(C)CC[C@@]2(C)[C@@H]3C[C@](C)(C(=O)O)CC[C@]3(C)CC[C@]12C |  | 17.2 µM (active) |
| C#CC1(O)CCC2C3CCC4=CC(=O)CCC4(C)C3CCC21C (centres undefined) | 2.51% |  |
| CCCCCC[C@H]1C(=O)O[C@H](C)[C@H](NC(=O)c2cccc(NC=O)c2O)C(=O)O[C@@H](C)[C@@H]1OC(=O)CC(C)C | -21.7% |  |
| C[C@]12CC[C@H]3[C@@H](CCC4=CC(=O)CC[C@@]43C)[C@H]1CC[C@H]2OC(=O)CCC1CCCC1 | 28.3% |  |
| CCN1C[C@]2(OC(=O)c3ccccc3NC(C)=O)CC[C@H](OC)[C@@]34[C@H]5CC6[C@@H](OC)C[C@](O)(C(C[C@@H]23)[C@@H]14)[C@@]5(O)[C@@H]6OC | 24.6% |  |
| COc1ccc(C(=O)c2c(C)n(CCN3CCOCC3)c3cc(I)ccc23)cc1 | 27.2% |  |
| C[C@](O)(COc1ccc(C#N)cc1)C(=O)Nc1ccc(C#N)c(C(F)(F)F)c1 | -20% |  |

Target: Cellular tumor antigen p53 (Homo sapiens) (UniProt P04637)
Assay: Primary qHTS for small molecule compounds that upregulate eGFP-tagged delta133p53alpha (in C-terminal) cells. (AID 2060324); also: potency is read from the fitted curve at half-maximal effect
Conditions: NCI-H358 delta133p53alpha-eGFP (C-terminal tag), GFP fluorescence imaging, 24 h; series mostly up to 57.5 µM
How it was run: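 Readout: filtered GFP peak intensity of gated cells (laser scanning cytometer), normalized plate-wise to intraplate controls, DMSO wells = 0% activity. Cells: NCI-H358 D133p53a-eGFP, dox 100 ng/ml 24 h beforehand, then compound 24 h, 37 °C.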

| Structure (SMILES) | Potency |
| --- | --- |
| CC(N)Cc1c[nH]c2ccc(O)cc12 (centres undefined) | inactive |
| NCC(O)c1cc(O)c(O)cc1F (centres undefined) | inactive |
| CC(Cc1ccc(OCC(=O)O)cc1)NCC(O)c1cccc(Cl)c1 (centres undefined) | inactive |
| NC(=O)CN1CCCC1=O | inactive |
| C[N+]1(C)CCc2cc3c(cc2[C@H]1[C@@H]1OC(=O)c2c1ccc1c2OCO1)OCO3 | inactive |
| CC(NC(C)(C)C)C(=O)c1cccc(Cl)c1 (centres undefined) | inactive |
| Cc1c2ccncc2c(C)c2c1[nH]c1ccccc12 | 30.1 µM (active) |
| O=C1/C(=C/c2ccccc2)C[C@@]2(O)[C@H]3Cc4ccc(O)c5c4[C@@]2(CCN3CC2CC2)[C@H]1O5 | 21.3 µM (active) |
| CCCCCCCCCCCCCC(=O)O[C@@H]1[C@@H](C)[C@@]2(O)[C@@H](C=C(CO)C[C@@]3(O)C(=O)C(C)=C[C@@H]23)C2C(C)(C)[C@@]21OC(C)=O (some centres undefined) | inactive |
| NCCCP(=O)(O)O | inactive |

Target: Aldehyde dehydrogenase, mitochondrial (Homo sapiens) (UniProt P05091)
Assay: qHTS for Inhibitors of the Aldehyde Dehydrogenase Family (ALDH2) Validation screens (AID 2061302; active = well fitted inhibition curve with a large enough effect; title and protocol of this record describe different tests)
Conditions: ALDH inhibition qHTS; series mostly up to 42.6 µM

| Structure (SMILES) | Potency |
| --- | --- |
| CC(N)Cc1c[nH]c2ccc(O)cc12 (centres undefined) | inactive |
| NCC(O)c1cc(O)c(O)cc1F (centres undefined) | inactive |
| Cc1cccc(C)c1NC1=NCCCS1 | inactive |
| CC(Cc1ccc(OCC(=O)O)cc1)NCC(O)c1cccc(Cl)c1 (centres undefined) | inactive |
| CC(Cc1ccc(O)cc1)NCC(O)c1cc(O)cc(O)c1 (centres undefined) | inactive |
| C[C@@H]1O[C@@H](O[C@H]2C[C@@H](O)[C@]3(CO)[C@H]4[C@H](O)C[C@]5(C)[C@@H](C6=CC(=O)OC6)CC[C@]5(O)[C@@H]4CC[C@]3(O)C2)[C@H](O)[C@H](O)[C@H]1O | inactive |
| O=C1CC[C@@]2(O)C3Cc4ccc(O)c5c4C2(CCN3CC2CC2)[C@H]1O5 (some centres undefined) | inactive |
| NC(=O)CN1CCCC1=O | inactive |
| C[N+]1(C)CCc2cc3c(cc2[C@H]1[C@@H]1OC(=O)c2c1ccc1c2OCO1)OCO3 | inactive |
| CC(NC(C)(C)C)C(=O)c1cccc(Cl)c1 (centres undefined) | inactive |
| C[N+](C)(C)CC(=O)O | inactive |
| Cc1c2ccncc2c(C)c2c1[nH]c1ccccc12 | inactive |
| CNc1ccc2oc(C[C@H]3O[C@@]4(CC[C@H]3C)O[C@H]([C@H](C)C(=O)c3ccc[nH]3)[C@H](C)C[C@H]4C)nc2c1C(=O)O | inactive |
| CC(C)N(CCC(C(N)=O)(c1ccccc1)c1ccccn1)C(C)C (centres undefined) | inactive |
| O=c1[nH]c2ccccc2n1C1CCN(CCCC(c2ccc(F)cc2)c2ccc(F)cc2)CC1 | inactive |
| O=C1/C(=C/c2ccccc2)C[C@@]2(O)[C@H]3Cc4ccc(O)c5c4[C@@]2(CCN3CC2CC2)[C@H]1O5 | inactive |
| Cc1ncsc1CCCl | inactive |
| CCCN1CCC[C@@H](c2cccc(O)c2)C1 | inactive |
| C=CCN1CCC23c4c5ccc(O)c4O[C@H]2C(=O)CC[C@@]3(O)C1C5 (some centres undefined) | inactive |
| NC(N)=Nc1ccc2[nH]c3c(c2c1)C[C@@]1(O)[C@H]2Cc4ccc(O)c5c4[C@@]1(CCN2CC1CC1)[C@H]3O5 | inactive |
| CCCCCCCCCCCCCC(=O)O[C@@H]1[C@@H](C)[C@@]2(O)[C@@H](C=C(CO)C[C@@]3(O)C(=O)C(C)=C[C@@H]23)C2C(C)(C)[C@@]21OC(C)=O (some centres undefined) | inactive |
| NNC(N)=O | inactive |
| NCCCP(=O)(O)O | inactive |
